Measured values reported in article PMC9574860, “Chemical Toolkit for PARK7: Potent, Selective, and High-Throughput” (Journal of Medicinal Chemistry, 2022).
The campaign covered roughly 7,900 compounds. About 400 (5.1%) showed an effect of 50% or more. The full list was thinned out, with strong results kept by preference.

Molecular target: Parkinson's disease protein 7 (PARK7/DJ1) (human, UniProt Q99497)
Assay: primary screen, percent inhibition; read as competition with a fluorescent probe by fluorescence polarization; higher = more effect of the substance
Details: 100 µM
Outline: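 Covalent fragments at 100 μM final were incubated 2 h with 0.2 μM PARK7, then 20 nM probe JYQ-107 added for a further 2 h. Fluorescence polarization read at 480/520 nm; relative FP loss versus reference controls gave remaining enzyme activity.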

Parkinson's disease protein 7 (PARK7/DJ1), sequence (Q99497 whole entry, looked up): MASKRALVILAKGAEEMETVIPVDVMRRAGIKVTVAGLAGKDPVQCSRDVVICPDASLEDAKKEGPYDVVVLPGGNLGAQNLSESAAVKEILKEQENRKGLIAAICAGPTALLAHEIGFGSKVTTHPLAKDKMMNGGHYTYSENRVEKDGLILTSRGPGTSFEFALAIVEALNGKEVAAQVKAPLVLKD

First: O=C(CCl)N(C1CCCCC1)C1CCS(=O)(=O)C1 (stereo not drawn)
Second: O=C(CCl)c1cnc(N2CCCCC2)s1
The Inhibition % of the first is lower: 1.27% for the first, 8.03% for the second.

First: O=C(CCl)NCC#Cc1cccc(C(F)(F)F)c1
Second: CN(Cc1cccc(C(F)(F)F)c1)C(=O)CCl
The Inhibition % of the first is lower: 6.88% for the first, 37.1% for the second.

Going from `Cl.ClCCN1CC2CCC(C1)O2` to `ClCC1COCCO1` (stereo not drawn), the Inhibition % falls from 3.05% to -2.68%.

Going from `Cc1nc(C#N)[nH]c1C` to `Cc1nc(S)c(C#N)c(C)c1C`, the Inhibition % falls from 3.54% to 3.15%.

Going from `C=CC(=O)N1CCCC2(CCCOC2)C1` (stereo not drawn) to `C=CC(=O)N1CCC(C)(N2CCOCC2)CC1`, the Inhibition % falls from 11.3% to 10%.

Compared with `Cc1c(C#N)c(S)nc2c1CCC2`, `Cc1nnc(S)c(C#N)c1C` is higher in Inhibition %: 15.1% for the first, 53.3% for the second.

Compared with `CCOc1ccc(S(=O)(=O)n2nc(C)cc2C)cc1`, `Cc1ccn(S(=O)(=O)c2ccc(F)c(C)c2)n1` is higher in Inhibition %: 3.86% for the first, 6.8% for the second.

Compared with `Cc1nc(C)c(C=C(C#N)C(=O)NC(C)C)o1`, `COCC(C)NC(=O)C(C#N)=Cc1occc1C` (stereo not drawn) is higher in Inhibition %: 3.38% for the first, 5.2% for the second.

Going from `N#CC(=Cc1ccc(Cl)cc1)C(=O)Nc1ccncc1` to `C#Cc1ccc(C=C(C#N)C(=O)Nc2ccncc2)cc1`, the Inhibition % rises from 2.9% to 73.3%.

Compared with `N#CC(=Cc1ccncc1)C(=O)Nc1cccc(Cl)c1`, `C=CC(=O)Nc1cccc(C(=O)O)c1` is lower in Inhibition %: 10.5% for the first, 4.88% for the second.

Going from `C=CC(=O)NC1COc2cc(Cl)ccc2C1` (stereo not drawn) to `C=CC(=O)NC1COc2cc(F)cc(F)c21` (stereo not drawn), the Inhibition % falls from 6.51% to 3.21%.

Going from `CN1CCCN(C(=O)c2ccc(S(=O)(=O)F)cc2)c2ccccc21` to `O=S(=O)(F)c1ccc(S(=O)(=O)Nc2ccncc2F)cc1`, the Inhibition % falls from 17.9% to 17.6%.

Compared with `Cc1ccc(NC(=O)CN2CCSC2=O)cc1C`, `Cc1cc(C)cc(NC(=O)CN2CCSC2=O)c1` is higher in Inhibition %: 1.36% for the first, 5% for the second.

First: O=C(O)C=CC(=O)Nc1ccc(F)cc1
Second: O=C(O)C=CC(=O)Nc1ccc(F)c(Cl)c1
The Inhibition % of the first is lower: 7.34% for the first, 8.72% for the second.

Going from `O=C(O)C=CC(=O)Nc1ccc2[nH]ncc2c1` to `O=C(CN1CCSC1=O)Nc1ccc2[nH]ncc2c1`, the Inhibition % falls from 77.7% to 60.9%.

Going from `Cn1cc(NC(=O)CN2CCSC2=O)cn1` to `O=C(CN1CCSC1=O)Nc1cn[nH]c1`, the Inhibition % falls from 71.6% to 11.7%.

First: O=C(CN1CCSC1=O)Nc1ccc(Cl)c(Cl)c1
Second: O=C1SCCN1CC(=O)N1CCCc2ccccc21
The Inhibition % of the first is lower: 0.617% for the first, 7.03% for the second.

Compared with `Cc1c(C#N)c(NC(=O)CCl)n(-c2ccc(F)cc2)c1C`, `CN(Cc1ccc(F)cc1)C(=O)CCl` is higher in Inhibition %: 1.78% for the first, 39.9% for the second.

Compared with `COc1ccc2[nH]c(CCCCl)nc2n1.Cl`, `COc1ccc2[nH]c(C)c(C(=O)CCl)c2c1` is lower in Inhibition %: 23.2% for the first, 4.84% for the second.

Compared with `C=CS(=O)(=O)c1ccc(C#N)cn1`, `N#Cc1cc(C(=O)O)ccn1` is higher in Inhibition %: 1.18% for the first, 4.99% for the second.

First: O=S(=O)(Oc1ccccc1C(F)(F)F)c1c[nH]cn1
Second: Cc1ccc(F)c(OS(=O)(=O)c2cn[nH]c2C)c1
The Inhibition % of the first is lower: 10.4% for the first, 11.7% for the second.

First: COCCCS(=O)(=O)N1CCC(Cl)CC1
Second: C=CC(=O)N1CCC(OCC2CC2)CC1
The Inhibition % of the first is higher: 7.37% for the first, -0.254% for the second.

Going from `OB(O)c1cccc2c1OCCC2` to `Cc1ccc(OC2CCCC2)c(B(O)O)c1`, the Inhibition % falls from 4.89% to 2.59%.

Going from `C=CC(=O)N1CCc2c(cccc2C(F)(F)F)C1` to `C=CC(=O)N1CCc2c(F)cccc2C1`, the Inhibition % rises from -3.37% to 6.26%.

Going from `Cc1noc2ncc(S(=O)(=O)OCC(F)(F)F)cc12` to `COc1ncc(S(=O)(=O)F)cn1`, the Inhibition % rises from 18.2% to 31.2%.

Going from `O=S(=O)(F)c1ccc2cnccc2c1` to `O=S(=O)(F)c1ccc2[nH]ncc2c1`, the Inhibition % falls from 86.1% to 53%.

Compared with `O=S(=O)(F)c1cccnc1`, `O=S(=O)(F)c1ccc2cn[nH]c2c1` is higher in Inhibition %: 17.7% for the first, 72.5% for the second.

Going from `Cc1cc2[nH]ncc2cc1S(=O)(=O)F` to `O=S(=O)(F)c1ccc2c(c1)NCC2`, the Inhibition % falls from 97.4% to 26.6%.

First: O=S(=O)(F)c1ccc(F)cc1
Second: O=S(=O)(F)Cc1ccccc1Cl
The Inhibition % of the first is lower: 2.62% for the first, 7.95% for the second.

Compared with `Cc1cc(CNC(=O)CCl)ccc1F`, `Cc1ccc(CNC(=O)CCl)s1` is lower in Inhibition %: 18% for the first, 3.17% for the second.

First: Cc1cc(NS(=O)(=O)C=Cc2ccccc2Cl)n(C)n1
Second: Cc1ccc(C=CS(=O)(=O)Nc2ccnn2C(C)C)cc1
The Inhibition % of the first is lower: 8.51% for the first, 13% for the second.

Compared with `C=CC(=O)NC1CCCc2c1cnn2C` (stereo not drawn), `C=CC(=O)NC1CCN(c2cnn(C)c2)C1` (stereo not drawn) is higher in Inhibition %: 6.84% for the first, 33.9% for the second.

Going from `Cc1nc(C(C)C)oc1Cn1ccnc1C#N` to `Cc1ccc(F)c(N(C#N)Cc2nnc(C)o2)c1`, the Inhibition % rises from 8.62% to 69%.

Going from `Cc1cc2ncn(CC3CO3)c2cc1C` (stereo not drawn) to `CC(C)c1ccccc1OCC1CO1` (stereo not drawn), the Inhibition % falls from 20.8% to -4.39%.

Compared with `C=CC(=O)N1CC(OC)Cc2ccccc21` (stereo not drawn), `C=CC(=O)N1CCC(C(=O)O)(c2ccccc2)CC1` is lower in Inhibition %: 13.5% for the first, 2.37% for the second.

First: O=C(CCl)NCCOc1cccc(Cl)c1
Second: CN(Cc1cccc(Cl)c1)C(=O)CCl
The Inhibition % of the first is lower: 17.8% for the first, 49.6% for the second.

First: CCN(Cc1ccc2c(c1)OCO2)C(=O)CCl
Second: CCN(Cc1ccc(OC)c(F)c1)C(=O)CCl
The Inhibition % of the first is lower: 9.14% for the first, 10% for the second.

Going from `CN(Cc1ccccc1)C(=O)C=CC(=O)O` to `CN(C#N)Cc1ccccc1`, the Inhibition % rises from 23.5% to 62.8%.

Compared with `CN(CCc1ccccc1)c1nccnc1C#N`, `N#Cc1nnc(-c2ccccc2)s1` is higher in Inhibition %: 3.72% for the first, 11.8% for the second.

First: C=CC(=O)N1CCN2CCOCC2C1 (stereo not drawn)
Second: C=CC(=O)N1CCCN(CC2CCCO2)CC1 (stereo not drawn)
The Inhibition % of the first is lower: 8.35% for the first, 13.1% for the second.

Going from `COc1ccc(CN(C(=O)CCl)C2CC2)cc1` to `COc1ccc(CN(C)C(=O)CCl)cc1`, the Inhibition % rises from 15.6% to 61.5%.

Going from `CN(Cc1cccc(F)c1)C(=O)CCl` to `COc1cccc(CN(C)C(=O)CCl)c1`, the Inhibition % rises from 44.5% to 76.7%.

First: CCOc1ccc(C(=O)CCl)cc1
Second: COc1ccc(C(=O)CCl)cc1
The Inhibition % of the first is higher: 84.9% for the first, 3.52% for the second.

Going from `CN(Cc1ccc(OC(F)F)cc1)C(=O)CCl` to `CCOc1ccc(CN(C)C(=O)CCl)cc1`, the Inhibition % rises from 51.1% to 67.6%.

First: COc1ccc2cc(CN(C)C(=O)CCl)ccc2c1
Second: COc1ccc(CN(C)C(=O)CCl)cc1F
The Inhibition % of the first is lower: 8% for the first, 58.3% for the second.

Compared with `NC(=O)c1ccc(OCCCl)cc1`, `NC(=O)Cc1ccc(C(=O)CCl)s1` is higher in Inhibition %: -3.9% for the first, 97.4% for the second.

First: N#Cc1ccc(N2CCc3sccc3C2)cn1
Second: N#Cc1[nH]ccc2nccc1-2
The Inhibition % of the first is higher: 27.1% for the first, 18.7% for the second.

Going from `C=CC(=O)N(C)C1CCCc2cccnc21` (stereo not drawn) to `C=CC(=O)N1CCCC1c1cccc2c1OCCO2` (stereo not drawn), the Inhibition % falls from 7.75% to 4.1%.

Going from `N#CC1(CC2CO2)CCC1` (stereo not drawn) to `C=CC(=O)N1CCCN(C(=O)c2ccco2)CC1`, the Inhibition % falls from 3.78% to 1.97%.

Compared with `O=C1OCCC1n1nnc(-c2ccc(F)cc2)n1` (stereo not drawn), `Cc1nnc(CN(C#N)c2ccc(F)c(Cl)c2)o1` is higher in Inhibition %: 4.53% for the first, 5.26% for the second.

Compared with `C=CC(=O)NC1CSC1(C)C` (stereo not drawn), `C=CC(=O)NCc1ccc(C)s1` is lower in Inhibition %: 6.84% for the first, 1.04% for the second.

Compared with `OB(O)c1ccc(-c2ccccc2)cc1F`, `O=C(Nc1ccccc1)NC1CN(c2ccccc2)C1=O` (stereo not drawn) is lower in Inhibition %: 24.2% for the first, 5.74% for the second.

Compared with `Cc1ccc(C=C(C#N)C(N)=O)c(C)c1`, `Cc1cccc(C)c1NC(=O)Cn1cnc(C#N)n1` is higher in Inhibition %: 4.01% for the first, 6.38% for the second.

Compared with `COC(=O)c1ccccc1N(C)C(=O)CCl`, `COC(=O)c1sccc1NC(=O)CCl` is lower in Inhibition %: 6.59% for the first, 3.83% for the second.

Going from `C=CC(=O)Nc1nc2c(s1)COCC2` to `C=CC(=O)Nc1nsc(N2CCCC2)n1`, the Inhibition % rises from 6.4% to 16%.

Going from `CC1c2cccn2CCN1C(=O)n1ccnc1` (stereo not drawn) to `Cc1[nH]c2ccccc2c1C(=O)CCl`, the Inhibition % falls from 22% to 6.53%.

First: CC(=O)NCc1ccc(C(=O)CCl)s1
Second: CC(=O)NCCc1ccc(C(=O)CCl)s1
The Inhibition % of the first is higher: 91.1% for the first, 90.4% for the second.

Compared with `O=C(CCl)NCc1cccs1`, `O=C(CCl)NCCc1cccs1` is higher in Inhibition %: 3.94% for the first, 31.1% for the second.

Compared with `CC(C)(C)C(=O)NCc1ccc(C(=O)CCl)s1`, `CS(=O)(=O)NCCc1ccc(C(=O)CCl)s1` is higher in Inhibition %: 76.2% for the first, 97.6% for the second.

Compared with `O=C(CCl)NCC(=O)c1cccs1`, `O=C(CCl)NC(=O)NCCc1cccs1` is lower in Inhibition %: 15.1% for the first, 11.2% for the second.

First: O=C(CCl)c1sccc1Cl
Second: O=C(CCl)c1ccc(Cl)s1
The Inhibition % of the first is lower: 94.4% for the first, 94.6% for the second.

First: CS(=O)(=O)c1ccccc1NC(=O)CCl
Second: O=C(CCl)Nc1nc(-c2cccs2)cs1
The Inhibition % of the first is lower: 11.4% for the first, 11.6% for the second.

Compared with `CCc1ccc(CNC(=O)CCl)s1`, `O=C(CCl)NCc1ccc(Cl)s1` is higher in Inhibition %: 4.03% for the first, 15.9% for the second.

Going from `CCc1ccc(B2OC(C)(C)C(C)(C)O2)n1C(=O)OC(C)(C)C` to `CC1(C)OB(c2ccncc2)OC1(C)C`, the Inhibition % falls from 5.89% to 4.41%.

Compared with `Cc1ccc(C(=O)CCl)s1`, `O=C(CCl)c1ccc(CC(=O)N2CCOCC2)s1` is lower in Inhibition %: 28.1% for the first, 7.37% for the second.

Going from `CN(C)CCc1ccc(B(O)O)cc1.Cl` to `O=C(CCl)NCCc1ccsc1`, the Inhibition % rises from 2.57% to 27.9%.

First: Sc1nncc2ccccc12
Second: Sc1nncc(-c2cccs2)n1
The Inhibition % of the first is lower: 8.48% for the first, 94.3% for the second.

`CCCn1c(C)nnc1CN(C#N)c1cc(C)ccc1F` showed an Inhibition % of 20.1%.
